Consider 67 molecules from PubChem BioAssay AID623901 (Broad Institute, 2012).

The structures appear in SMILES notation. Hit rate of the full screen: of about 340,000 compounds, about 470 (0.14%) were called active. The full list was thinned out, with actives kept by preference. Values without a mark were called inactive.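 The calls were made as follows: active = mean activation of 30% or more, with every replicate also reaching 30%; inconclusive = mean activation of 30% or more but some replicate falls short; inactive = the rest.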

This experiment can be described thus: small molecules raising miR-122 sensor signal – cell-based, Huh7 psiCHECK-miR122, Renilla luciferase, single point, primary screen (AID 623901).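 Also: 0% = median of neutral control wells and 100% = median of positive control wells; higher luciferase signal means stronger suppression of miR-122 activity.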 To be noted: 48 h, at 12.5 µM, hits give high values.
As for `COc1ccc(C(=O)N2C[C@@H]3[C@H](c4ccccc42)[C@H](CO)N3Cc2ccc3c(c2)OCO3)cc1`, the activation was -247%. The result for `COc1ccc(CN2CCOC2=O)cc1OC` reads 44.5% (active). With `O=C(Nc1ccc(F)cc1)N1CCCCN2[C@H](CO)[C@H](c3ccc(C#Cc4ccccc4)cc3)[C@H]2C1`, the activation was 34.6% (active). As for `C[C@H](CO)N1C[C@H](C)[C@H](CN(C)Cc2ccccn2)Oc2ncc(C#CCc3ccccc3)cc2C1=O`, the figure is -4.42%. As for `C[C@H](O)C#Cc1ccc2c(c1)O[C@@H](CN(C)Cc1cccnc1)[C@H](C)CN([C@H](C)CO)S2(=O)=O`, the figure is 0.774%; as for `C[C@@H]1CN([C@@H](C)CO)C(=O)c2cc(-c3cncnc3)cnc2O[C@H]1CN(C)Cc1cncnc1`, 9.2%; as for `COc1ccccc1NC(=O)N(C)C[C@@H]1Oc2ncc(C#CCC(C)C)cc2C(=O)N([C@@H](C)CO)C[C@@H]1C`, 3.82%. The result for `CCOC(=O)c1c(S(=O)(=O)Nc2cccc(Cl)c2)c(C)n(C)c1C` reads -92%; that for `C[C@H](CO)N1C[C@H](C)[C@H](CN(C)S(=O)(=O)c2cccc(F)c2)Oc2ncc(/C=C/c3ccccc3)cc2C1=O`, -2.26%.

Turning to `C[C@H](CO)N1C[C@H](C)[C@H](CN(C)Cc2ccncc2)Oc2ncc(C#Cc3cccc(F)c3)cc2C1=O`, the activation was -2.31%.

For `OCC(O)C1OCOC(C(O)CO)C1O` (configuration not stated), the activation was -93%.

In the case of `C[C@H]1CN([C@@H](C)CO)C(=O)c2cc(Br)cnc2O[C@H]1CN(C)Cc1cccc(F)c1`, the activation was -14.9%. As for `COCC#Cc1cnc2c(c1)C(=O)N([C@H](C)CO)C[C@H](C)[C@H](CN(C)C(=O)Nc1ccccc1OC)O2`, the figure is 0.317%; as for `C[C@@H]1CN([C@H](C)CO)S(=O)(=O)c2ccc(-c3ccccc3)cc2O[C@@H]1CN(C)C(=O)CC1CC1`, -0.601%; as for `COc1ccc(C)cc1S(=O)(=O)Nc1cc2c3c(c1)CCC(=O)N3CCC2`, -150%. The result for `C[C@@H]1CN([C@H](C)CO)S(=O)(=O)c2ccc(C#CC3(O)CCCC3)cc2O[C@@H]1CN(C)C(=O)c1cccnc1` reads 44% (active). Consider `COCC#Cc1cnc2c(c1)C(=O)N([C@@H](C)CO)C[C@@H](C)[C@@H](CN(C)C(=O)Nc1ccc(OC)cc1)O2`, for which the activation was -2.9%. The result for `COCC#Cc1cnc2c(c1)C(=O)N([C@@H](C)CO)C[C@@H](C)[C@H](CN(C)C(=O)Nc1ccccc1OC)O2` reads -17.8%. As for `CC(C)C(=O)Nc1ccc2c(c1)C(=O)N(C)[C@@H]1CC[C@@H](CC(=O)NCCc3ccccc3)O[C@H]1CO2`, the figure is 56.7% (active). As for `CCC(=O)N1C[C@H](C)[C@H](OC)CN(C)C(=O)c2ccc(NS(C)(=O)=O)cc2OC[C@H]1C`, the figure is 0.433%; as for `COc1ccc(OC)c(-n2cc3c(=O)n(C)c(=O)n(C)c3c2)c1`, -102%. On to `C[C@@H]1CN([C@@H](C)CO)C(=O)c2cc(-c3ccc(F)cc3)cnc2O[C@@H]1CN(C)Cc1ccc(C(=O)O)cc1`, for which the activation is 1.12%.

For the molecule `COc1ccc(C(C#N)Nc2ccc(C)cc2)cc1` (configuration not stated), the activation is 49.7% (active). The result for `COc1ccc(C(CCN(Cc2ccc(OC)c(OC)c2)C(=O)CCl)c2ccccc2)cc1` (configuration not stated) reads 34.7% (active); that for `CCC(=O)N(C)C[C@@H]1Oc2cc(C#C[C@H](C)O)ccc2S(=O)(=O)N([C@H](C)CO)C[C@@H]1C`, 5.93%. As to `CC(C)C#Cc1ccc2c(c1)O[C@H](CN(C)Cc1ccccn1)[C@H](C)CN([C@H](C)CO)S2(=O)=O`, the activation is -14.1%. The result for `O=C(Nc1cc(F)ccc1F)N1C[C@H]2[C@@H](c3ccccc31)[C@@H](CO)N2C(=O)c1ccccc1` reads -133%; that for `CCCN(C)C[C@@H]1Oc2cc(C#CCc3ccccc3)ccc2S(=O)(=O)N([C@H](C)CO)C[C@@H]1C`, 7.02%.

As for `CCC(=O)N(C)C[C@@H]1Oc2ncc(C#CCC3CCCC3)cc2C(=O)N([C@@H](C)CO)C[C@H]1C`, the activation is 7.03%. The result for `COc1ccc(C#Cc2ccc([C@H]3[C@@H](CO)N4CCCCN(C(=O)Nc5ccccc5)C[C@H]34)cc2)cc1` reads 35.5% (active). As for `C[C@@H](O)C#Cc1ccc2c(c1)O[C@@H](CN(C)C)[C@@H](C)CN([C@@H](C)CO)S2(=O)=O`, the figure is -3.26%; as for `COc1ccccc1-c1cnc2c(c1)C(=O)N([C@H](C)CO)C[C@@H](C)[C@@H](CN(C)CC1CCCC1)O2`, 5.29%; as for `CCCC#Cc1cnc2c(c1)C(=O)N([C@H](C)CO)C[C@H](C)[C@@H](CN(C)Cc1ccccc1)O2`, 2.96%. For the molecule `C[C@@H]1CN([C@H](C)CO)S(=O)(=O)c2ccc(C#Cc3ccccc3F)cc2O[C@@H]1CN(C)C(=O)c1ccc2c(c1)OCO2`, the activation was 48.9% (active). The result for `COc1cccc(-c2ccc3c(c2)O[C@H](CN(C)C(=O)C2CCOCC2)[C@H](C)CN([C@H](C)CO)S3(=O)=O)c1` reads 40.8% (active). As for `COc1ccc(-c2cc(NC(C)=O)c3ncc(-c4cc(OC)c(OC)c(OC)c4)n3c2)cn1`, the figure is -107%; as for `CC(C)CC#Cc1cnc2c(c1)C(=O)N([C@H](C)CO)C[C@H](C)[C@H](CN(C)C(=O)Nc1ccccc1F)O2`, 4.61%; as for `CCOC(=O)c1c(C)[nH]c(C)c1S(=O)(=O)NCCCc1ccco1`, -128%. For the molecule `C[C@H](CO)N1C[C@H](C)[C@@H](CN(C)C(=O)Cc2ccncc2)Oc2ncc(C#CCN(C)C)cc2C1=O`, the activation is 3.61%. As for `CCCN(C)C[C@H]1Oc2ncc(-c3ccccc3OC)cc2C(=O)N([C@H](C)CO)C[C@@H]1C`, the figure is 6.19%; as for `C/C=C/c1ccc2c(c1)O[C@H](CN(C)C(=O)c1ccc3c(c1)OCO3)[C@@H](C)CN([C@H](C)CO)S2(=O)=O`, -10.3%; as for `COCC(=O)N(C)C[C@H]1Oc2cc(C#CC(C)C)ccc2S(=O)(=O)N([C@H](C)CO)C[C@@H]1C`, -9.28%. For `N=c1c2c(-c3ccccc3)c(-c3ccccc3)n(Cc3ccccc3)c2ncn1CCCO`, the activation is 42.7% (active).

On to `CCCNC(=O)N(C)C[C@@H]1Oc2cc(-c3ccccc3)ccc2S(=O)(=O)N([C@H](C)CO)C[C@H]1C`, for which the activation was -13.1%. The result for `CC(C)CNS(=O)(=O)c1ccc(OCC(=O)Nc2ccc3c(c2)OCO3)c(Cl)c1` reads -303%; that for `CCC(=O)N(C)C[C@@H]1Oc2cc(C#C[C@H](C)O)ccc2S(=O)(=O)N([C@@H](C)CO)C[C@H]1C`, -2.5%; that for `C[C@H](CO)N1C[C@H](C)[C@H](CN(C)C(=O)Nc2ccc3c(c2)OCO3)Oc2ncc(C#Cc3cccc(F)c3)cc2C1=O`, 5.6%. As to `CO[C@H]1CN(C)C(=O)c2cc(NS(=O)(=O)c3ccccc3)ccc2OC[C@H](C)N(C)C[C@@H]1C`, the activation is -1.29%. The result for `C[C@@H]1CN([C@@H](C)CO)S(=O)(=O)c2ccc(C#Cc3ccccc3)cc2O[C@@H]1CN(C)C(=O)Nc1ccccc1` reads -3.74%. The result for `C[C@H](CO)N1C[C@H](C)[C@@H](CN(C)Cc2ccncc2)Oc2ncc(C#CC3CC3)cc2C1=O` reads -22.7%; that for `CCOc1ccccc1N1CCN(C(=O)c2ccc3[nH]c(C)c(C)c3c2)CC1`, -100%; that for `COCC(=O)N(C)C[C@H]1Oc2cc(Br)ccc2S(=O)(=O)N([C@H](C)CO)C[C@H]1C`, -1.48%. For the molecule `C[C@@H]1CN([C@H](C)CO)S(=O)(=O)c2ccc(C#CCC3CCCC3)cc2O[C@H]1CN(C)C(=O)CC1CC1`, the activation was -0.08%. As for `CCCC#Cc1ccc2c(c1)O[C@@H](CN(C)C(=O)CC)[C@H](C)CN([C@H](C)CO)S2(=O)=O`, the figure is -21.9%; as for `CCCC#Cc1ccc2c(c1)O[C@H](CN(C)C(=O)CC)[C@@H](C)CN([C@H](C)CO)S2(=O)=O`, -45.7%. The result for `C[C@@H]1CN([C@H](C)CO)S(=O)(=O)c2ccc(C#CCN(C)C)cc2O[C@@H]1CN(C)C(=O)CN(C)C` reads 5.44%; that for `C[C@@H]1CN([C@@H](C)CO)S(=O)(=O)c2ccc(C#C[C@@H](C)O)cc2O[C@@H]1CN(C)C(=O)Cc1ccccn1`, 2.54%; that for `C[C@H]1CN([C@@H](C)CO)C(=O)c2cc(-c3ccccc3F)cnc2O[C@@H]1CN(C)C(=O)C1CCCCC1`, 4.49%. As for `COc1ccccc1-c1cnc2c(c1)C(=O)N([C@H](C)CO)C[C@H](C)[C@H](CN(C)C(=O)CN(C)C)O2`, the figure is -1.92%; as for `Cc1c(-c2ccccc2)cn2c1-c1ccc(C)n1CC2`, -248%; as for `O=S(=O)(N/N=C\c1cccn1-c1ccccc1)c1ccc2ccccc2c1`, -97.9%. With `Cc1ccc(OCC(=O)Nc2cccc3c2CCCC3)cc1C`, the activation is -94.9%.

Turning to `C[C@H](CO)N1C[C@H](C)[C@H](CN(C)CC2CCCCC2)Oc2c(NC(=O)c3cnccn3)cccc2C1=O`, the activation was -119%.

For the molecule `C[C@H](CO)N1C[C@H](C)[C@@H](CN(C)C(=O)Cc2cccnc2)Oc2ncc(-c3ccncc3)cc2C1=O`, the activation is -1.97%. As for `CCCN(C)C[C@H]1Oc2ncc(-c3ccccc3OC)cc2C(=O)N([C@H](C)CO)C[C@H]1C`, the activation was -2.24%.

Turning to `CCc1ccc(-c2cc(C)no2)cc1S(=O)(=O)NCCc1ccc(S(N)(=O)=O)cc1`, the activation is -124%. The result for `CO[C@@H]1CN(C)C(=O)c2cc(NS(=O)(=O)CC(F)(F)F)ccc2OC[C@H](C)N(C)C[C@H]1C` reads -2.27%.
